Screening data (PubChem BioAssay)
A selection follows.
aSyn UTR act: Activators via SNCA 5'UTR binding, MLPCN | alpha-synuclein 5'UTR reporter, activators screen | activity score, % (tested at 7.5 µM), hits read low | 300,000 compounds, 7.1% hits | AID 1814, 2009; in the data active = activity score below about -60%
Of the large screens only hits and unclear results are named; the others gave an inactive call.

O=C(c1cccs1)N1CCn2c1nc1ccccc12	aSyn UTR act -117.8
O=C1/C(=C/c2ccc(O)c(O)c2)SC(=S)N1Nc1ccccc1	aSyn UTR act -146
Clc1cc(Cl)c(OCc2nc(-c3ccccn3)no2)cc1Cl	aSyn UTR act -85
O=C(N/N=C/c1cc(Br)c(Br)o1)c1ccc2c(c1)OCCO2	aSyn UTR act -135
O=C(Nc1ccc2c(c1)OCCO2)C1CCN(C(=O)c2ccc(F)cc2)CC1	aSyn UTR act -84.5
O=C(Cc1csc(NC(=O)Nc2ccc(Cl)cc2)n1)NC1CCCC1	aSyn UTR act -91.4
CCc1cc2c(=O)n(-c3ccc(C)cc3)cnc2s1	aSyn UTR act -149
CC1CCN(c2ccc(C(=O)NCCc3ccccc3)cn2)CC1	aSyn UTR act -105
Cc1cc(C(=O)CSc2nnnn2-c2ccccc2)c(C)n1-c1ccc2c(c1)OCO2	aSyn UTR act -91
CCN1CCc2c(sc(NC(=O)c3ccc(S(=O)(=O)N4CCOCC4)cc3)c2C(=O)OC)C1	aSyn UTR act -71
CS/C(N)=N/N=C/c1ccc([N+](=O)[O-])cc1	aSyn UTR act -133
c1ccc(-n2cnc3cc(NCc4ccccn4)ccc32)cc1	aSyn UTR act -66.1
CCCCN(C)C(=O)c1cc2cc3ccc(OC)cc3nc2o1	aSyn UTR act -114.1
CC(=O)Nc1ccc(S(=O)(=O)NC2=C(N3CCN(C)CC3)C(=O)c3ccccc3C2=O)cc1	none
O=C1C2C3C=CC(CC3)C2C(=O)N1/N=C/c1c[nH]c2ccccc12 (stereo unspecified)	aSyn UTR act -91.7
O=C(N/N=C/c1cccs1)c1ccc2c(c1)OCO2	aSyn UTR act -65
Nc1nc(Nc2ccccc2)nc(NCc2ccccc2)c1[N+](=O)[O-]	none
COc1ccc(/C=C/c2cc(C(=O)O)c3ccccc3n2)cc1	none
CC1CCC(NC(=O)Cn2ncc3ccccc32)CC1 (stereo unspecified)	aSyn UTR act -113.3
COc1ccccc1NC(=O)Cn1nnc(-c2ccccc2NC(=O)c2cc3ccccc3oc2=O)n1	aSyn UTR act -118.9
COc1ccc(-n2nc(C(=O)NCC(=O)N3CCN(c4ccc(F)cc4)CC3)c3ccccc3c2=O)c(OC)c1	aSyn UTR act -65
O=c1c(Cl)c(Cl)cnn1Cc1nnc(-c2ccc(Cl)cc2)o1	aSyn UTR act -179
CCC(=O)Nc1ccc(NC(=O)c2ccco2)c(OC)c1	aSyn UTR act -142.3
Cc1ccc(C(=O)NC(=S)Nc2cccc3nsnc23)cc1	aSyn UTR act -100.5
Cc1cc(N2CCCC2)nc(-c2ccccc2O)n1	aSyn UTR act -62
O=C(CSc1nnc2c(n1)[nH]c1ccccc12)Nc1ccc2c(c1)OCO2	aSyn UTR act -79.8
O=C(NC(=S)Nc1nc2c(s1)CCCC2)c1ccccc1	aSyn UTR act -345
Cc1ccc(N2C(=O)c3cccc4c(N)ccc(c34)C2=O)c2cccnc12	none
Cc1cc(C)c(C#N)c(SCc2cn3ccccc3n2)n1	aSyn UTR act -87.5
O=C(Nc1ccc(-c2noc(-c3ccccc3F)n2)cc1)c1cccs1	aSyn UTR act -76.7
CC(=O)COc1ccc2cc(-c3ccccc3)c(=O)oc2c1	aSyn UTR act -64
CCN(CC)C(=O)c1ccc2c(c1[N+](=O)[O-])C(=O)c1ccccc1C2=O	aSyn UTR act -93
CSc1nnc2c(n1)c(C)nn2-c1cccc(C)c1	aSyn UTR act -172.1
Cc1nn(Cc2c(Cl)cccc2Cl)c(C)c1NC(=O)c1cn(-c2ccccc2)nc1-c1ccccc1	none
S=c1[nH]c(-c2ccccc2)cn1-c1ccccc1	aSyn UTR act -75
N#CC(C#N)=c1ccc2c(c1)NC1(CCCCC1)N=2	aSyn UTR act -337.2
O=[N+]([O-])c1ccccc1-c1ccc(C(=S)N2CCCCC2)o1	aSyn UTR act -107.3
O=C(N[C@@H](Cc1ccccc1)C(=O)NC1CCCCCC1)c1ccco1	aSyn UTR act -78
Cn1c(-c2cc3ccc(OC(=O)C(C)(C)C)cc3oc2=O)nc2ccccc21	aSyn UTR act -117
COc1ccc(NC(=O)Nc2ccc(F)c(Cl)c2)cc1	aSyn UTR act -140
COc1ccc(NC(=O)c2ccc3c(c2)OCO3)cc1[N+](=O)[O-]	aSyn UTR act -192
CCN(CC)C(=O)Cn1cc(C(=O)C(=O)Nc2ccc3c(c2)OCCO3)c2ccccc21	aSyn UTR act -90.9
COc1ccc(NC(=O)/C(C#N)=C\c2ccc(N3CCOCC3)o2)cc1	aSyn UTR act -95
Cc1ccc2oc(Nc3nc(C)c(C)c(C)n3)nc2c1	aSyn UTR act -99
Cc1ccc(NC(=O)NC(=O)N(c2ccccc2)S(C)(=O)=O)cc1	aSyn UTR act -93
N/C(=N\OC(=O)c1ccc(Cl)cc1[N+](=O)[O-])c1cccnc1	aSyn UTR act -104
CCCn1c(C2CCCN2c2nc(-c3cccc(Br)c3)cs2)nc2ccccc21 (stereo unspecified)	aSyn UTR act -92.8
Cc1nc(N2CCN(C(=O)c3ccco3)CC2)nc2c1C(=O)CCC2	aSyn UTR act -121
O=C(Nc1cccc2nsnc12)c1ccc2c(c1)OCCO2	aSyn UTR act -212.8
CN(C)c1ccc(Nc2ccc([N+](=O)[O-])cn2)cc1	aSyn UTR act -162
CCN(CC)S(=O)(=O)c1ccc(C)c(C(=O)Oc2cccc(-c3cnc4ccccc4n3)c2)c1	aSyn UTR act -178.0
Cc1noc(C(=O)Nc2ccc(F)c(Cl)c2)c1Cl	aSyn UTR act -70
O=C(NC1CCOC1)c1cc(COc2cccc(C(F)(F)F)c2)on1 (stereo unspecified)	aSyn UTR act -67.3
COC(=O)c1ccc(CN2C(=O)NC3(CCCCC3)C2=O)cc1	aSyn UTR act -124
COCCN=C1Sc2nc3ccc(C)cc3cc2CN1Cc1ccco1	aSyn UTR act -68
Cc1ccc(-c2nnc(COC(=O)c3cccs3)o2)cc1	aSyn UTR act -63.9
Cn1c(/C=C/c2ccccc2[N+](=O)[O-])nc2ccccc2c1=O	aSyn UTR act -133
N=C1/C(=C/c2ccc(OCc3ccccc3)cc2)C(=O)N=C2SC(CC(=O)N3CCOCC3)=NN12	aSyn UTR act -95.1
O=c1[nH]c(-c2ccco2)nc2sc3c(c12)CCCC3	aSyn UTR act -125
C=CCn1c(N/N=C/c2ccc(O)cc2)nc2ccccc2c1=O	aSyn UTR act -134
Nc1nonc1C(=O)N/N=C/c1ccc(-c2cccc(C(=O)O)c2)o1	aSyn UTR act -63
Cc1ccc(NC(=O)NC(=S)NC(=O)c2ccccc2)cc1	aSyn UTR act -125
Cc1ccccc1-c1nc(-c2ccc(NC(=O)c3cccs3)cc2)no1	aSyn UTR act -187.0
COc1ccccc1C(=O)N(C)c1nnc(-c2ccccc2)s1	aSyn UTR act -117
Cc1cc(C(=O)OCC(=O)N2CCc3ccccc32)c(C)o1	aSyn UTR act -162.9
CCn1cc([N+](=O)[O-])c(C(=O)Nc2ccc3c(c2)OCCO3)n1	aSyn UTR act -69.5
O=C(NCCc1ccccc1)c1cnc2sccn2c1=O	aSyn UTR act -90.4
Oc1ccc(-c2nc3ccc4ccccc4c3c3c2CCC3)cc1O	aSyn UTR act -151
C/C(N)=C(/C#N)C(=O)CSc1nnc(Nc2cccc(C)c2C)s1	aSyn UTR act -116.7
Cc1ccc(NC2CC(=O)N(Cc3ccccc3)C2=O)cc1 (stereo unspecified)	aSyn UTR act -66
CC(=O)Nc1ccc(/C(C)=N\NC(=O)c2ccc(-c3ccccc3)cc2)cc1	none
COc1ccc2cc3c(N)nn(C(=O)c4ccccc4Cl)c3nc2c1	none
COc1ccc(C(=O)/C(=C/O)N=Nc2ccc(F)cc2)cc1	aSyn UTR act -64
S=C(N/N=C/c1ccc2c(c1)OCO2)NC1CC2CCC1C2 (stereo unspecified)	aSyn UTR act -128
O=C1CCCC1C(=O)Nc1ccc2ccccc2c1 (stereo unspecified)	aSyn UTR act -121
C=CCOc1nc(-c2ccccc2Cl)nc2ccccc12	none
Fc1cccc2sc(Nc3nc4cc5c(cc4s3)OCCO5)nc12	aSyn UTR act -78
O=C(Nc1ccc2ccccc2c1)c1onc2c1CCCC2	aSyn UTR act -71
N/C(=N\OC(=O)COc1ccccc1)c1cccnc1	aSyn UTR act -112.8
CCOc1ccc(C2C=C(c3ccccc3)Nc3nnnn32)cc1 (stereo unspecified)	aSyn UTR act -152
Cc1cc(N2C(=O)C(O)=C(C(=O)c3cc4ccccc4o3)C2c2ccc(OC(C)C)cc2)no1 (stereo unspecified)	aSyn UTR act -91
